Sampled rows, rich in hits. Any-hit rate of the full collection: about 7.9%.
Lassa entry inh = qHTS for Inhibitors of binding or entry into cells for Lassa Virus; Lassa virus pseudotype entry inhibition, cell reporter; Potency, µM (doses to about 37.9 µM), without a hit: at the highest dose activity change, negative = inhibition, usual class: inhibitors; hit rate 1.2% among 300,000; calls by dose curve; tested in HEK293 cells; also: potency is read from the fitted curve at half-maximal effect; nearly all actives have a fitted effect of over 50% in size
HCMV antiviral = qHTS Assay for inhibitors of the human cytomegalovirus (HCMV); HFF cells, HCMV-luciferase reporter, 72 h; hits give low values; activity change, negative = inhibition, % at 57.5 µM; hit rate 4.5% among 410,000; AID 1259415, 2018; in the data active = activity change below about -60%; inconclusive = no clear call, values can overlap the other calls; inactive = above about -39%
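Inhibition of viral replication was scored as loss of reporter luminescence in HFFs infected with HCMV-luciferase (MOI 1 PFU/cell) for 72 h; compounds tested at 2 doses, normalized to buffer and Salinomycin controls.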
Marburg entry inh = qHTS for inhibitors of binding or entry into cells for Marburg Virus; Marburg virus pseudotyped entry inhibition, cell reporter; Potency, µM (highest dose often 37.8 µM), without a hit: at the top dose activity change, negative = inhibition, most hits filed as inhibitors; hit rate 1.8% among 300,000; AID 540276, 2011; calls by dose curve; tested in HEK293 cells; also: potency is read from the fitted curve at half-maximal effect
FMDV inh = High Throughput Screening for Foot and Mouth Disease Virus Antivirals; FMDV antiviral cell-based qHTS; Potency, µM (titrated, usually from 57.9 µM), inactives show at the top dose activity change, negative = inhibition, actives largely listed as inhibitors; AID 1159524, 2015; hit rate 1.2% among 410,000; calls by dose curve; tested in HEK293T cells; also: read-out not given here; potency is read from the fitted curve at half-maximal effect; nearly all actives have a fitted effect of over 45% in size
HCV inh = qHTS Assay for Inhibitors of Hepatitis C Virus (HCV). Huh7.5.1 HCVcc-Cre infection, luciferase reporter, 44 h. Potency, µM (highest dose often 41.8 µM), without a hit: at the highest dose activity change, negative = inhibition, actives largely listed as inhibitors. hit rate 3.4% among 340,000. AID 651820, 2012; active = well fitted inhibition curve with a large enough effect; inconclusive = small, poorly fitted or top-dose-only effect, or another doubt; inactive = no such curve, though single readings can be large or run the other way; also: potency is read from the fitted curve at half-maximal effect
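Whole-lifecycle infectious HCVcc-Cre system; cells 1,000/well, compound then virus (~0.5 moi) added 4 h after plating, 44 h culture. Luciferase read 15 sec following 15 min substrate incubation, room temp.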
* marks the source's active call; other numbers are inactive results; u = inconclusive; x = not tested or not shown; [ ] = dose if it differs, or a comment. % is scaled to controls: 0 for no effect and ±100 for the full control effect.

SMILES | Lassa entry inh | HCMV antiviral | Marburg entry inh | FMDV inh | HCV inh
Cc1ccccc1Nc1c(-c2ccc(Cl)cc2)nc2c(C)cccn12 | 9.6%[46.1 µM] | 0.5 | u | -10.7% | x
CCOC(=O)N1CCN(C(=O)CSCC(=O)Nc2nc(-c3ccc(Cl)s3)cs2)CC1 | -29.1% | 44.5 | -13.3% | u | 11.2µM*
CCC(=O)N(C)/C=C1\Sc2ccccc2C1=O | 6.1% | 153.5 | -4.1% | 20.1% | 10.9%
COCc1cc(=O)[nH]c(Nc2nc3ccccc3o2)n1 | u | 16.0 | u | -13.1% | -20.6%
N#Cc1ccccc1S(=O)(=O)c1ccccc1C(=O)Nc1ccccc1 | 19.3% | -14.8 | 18.0%[46.1 µM] | -10.4% | u
COc1ccc(-n2nc(C(=O)Nc3cc(C)ccn3)c3c4ccccc4n(C)c3c2=O)cc1 | 21.3%[46.1 µM] | 9.8 | 10.2%[46.1 µM] | -20.4% | x
N/C(Cc1ccc(Cl)cc1)=N\OC(=O)c1cccc2ccccc12 | 11.6µM* | -18.8 | u | u | 7.08µM*
CCCCn1c(O)c(C(CC)=Nc2ccc3c(c2)CCC3)c(=O)[nH]c1=O | 1.3µM* | -25.1 | -14.3% | -7.5% | -13.0%
Cc1cc(Nc2ccccc2)nc(N2CCN(C(=O)c3ccc4c(c3)OCO4)CC2)n1 | 0.9% | -29.1 | 0.4% | -23.2% | u
OC(COCc1ccccc1)CN1CCCC1 (stereo not drawn) | u | 12.4 | 2.5% | 2.4% | -2.9%
N=c1nc(N)nc2n1NC(c1ccc(F)cc1)=CS2 | u | -87.7* | u | 27.6% | u
CC1CC[C@]2(CO)CC[C@]3(C)C(=CCC4[C@@]5(C)CCC(O)C(C)(C)C5CC[C@@]43C)C2C1C (stereo partly drawn) | x | x | x | 0.0% | x
O=C(N/N=C/c1ccncc1)c1cc2ccccc2cc1O | x | -13.1 | x | 10.2% | 2.8%
Cc1cc(S(=O)(=O)Nc2ccc(C(=O)NCC3(N4CCCCC4)CCCCC3)cc2)ccc1F | u | -4.9 | 11.2µM* | -23.4% | -20.2%
CCOCCCn1c(=S)[nH]c2cc(C(=O)NCCN(CC)CC)ccc2c1=O | -7.8% | 36.8 | u | -13.4% | 12.6µM*
CNC(=O)c1c(NC(=O)c2ccco2)sc2c1CCCC2 | -20.3%[46.1 µM] | 48.4 | 17.1%[46.1 µM] | 12.7% | 14.1µM*
Cc1ccc(S(=O)(=O)Nc2ccc3nc(C)sc3c2)cc1 | u | x | u | -16.0% | u
CCOc1ccc(C(C(=O)NCC2CCCO2)N(Cc2cccs2)C(=O)c2snc(C(N)=O)c2N)cc1 (stereo not drawn) | u | -68.0* | -16.6%[46.1 µM] | -16.5% | u
CCN(CC)CCNC(=O)c1ccc2c(=O)n3nc(Nc4ccccc4OC)sc3nc2c1 | -2.6%[46.1 µM] | -101.2* | x | -9.7% | x
CCc1nnc(N/N=C/c2ccccc2Cl)n1N | u | -3.2 | 4.4% | x | 1.0%
CC(=O)OC[C@@]1(O)C[C@@]23CC[C@@H]4c5ccoc5CC[C@@]4(C)[C@@H]2CCC1C3 | x | x | x | 0.0% | x
Cc1ccc(S(=O)(=O)Nc2ccccc2F)cc1C(=O)NNC(=O)c1ccccc1O | u | -87.2* | -19.3%[46.1 µM] | 2.3% | u
CCC(C)NS(=O)(=O)c1ccc(NC(=O)C(Sc2ccccc2)c2ccccc2)cc1 (stereo not drawn) | 12.6µM* | -27.0 | u | -13.5% | u
COc1ccc(CC(=O)Nc2nc3ccccc3s2)cc1S(=O)(=O)N1CCOCC1 | u | -27.0 | u | u | 11.2µM*
COc1cc(OC)c(C(=O)N/N=C/c2ccoc2)cc1OC | 26.4%[46.1 µM] | -68.8* | -4.2%[46.1 µM] | 2.5% | 5.3%
SMILES | Lassa entry inh | HCMV antiviral | Marburg entry inh | FMDV inh | HCV inh
CCn1c2ccc(F)cc2c2nnc(SCCN3CCCCC3)nc21 | 13.1%[46.1 µM] | 37.1 | u | -24.8% | 14.1µM*
O=C1[C@@H]2[C@H]3[C@H](O)[C@H](O)CC(=NOC[C@@H](O)COCc4ccco4)[C@@H]3CC[C@H]2C(=O)N1C[C@@H]1CCCO1 | x | x | -0.9%[14.2 µM] | x | x
CCNC(=O)CSc1nnc(-c2cccc(S(=O)(=O)N(CC)CC)c2)n1CCc1ccccc1 | -21.0% | -20.7 | 17.4% | 0.0% | -7.1%
CCc1nc(SCC(=O)c2ccccc2)c2ccccc2n1 | 1.2%[46.1 µM] | -35.1 | 15.4%[46.1 µM] | -5.5% | u
O=C(OC1C2CCC1C1CN(CCc3ccccc3)CC12)c1ccccc1 (stereo not drawn) | u | -68.2* | u | u | 0.4%
COc1ccc(NC(C)C(=O)N/N=C/c2ccc([N+](=O)[O-])s2)cc1 (stereo not drawn) | -10.6% | u | -9.5%[46.1 µM] | -24.1% | u
COc1ccc(Nc2oc(COc3ccccc3OC)nc2C#N)cc1 | u | -79.6* | u | 11.5% | -1.1%
COc1ccccc1Nc1ccc(NC(=O)c2cccc([N+](=O)[O-])c2C)cc1 | x | -62.4* | x | u | u
COC(=O)CS(=O)(=O)c1nnc([C@H](Cc2ccccc2)NC(=O)OC(C)(C)C)o1 | u | 79.2 | u | 31.6µM* | u
COc1ccc(CNC(=O)Cn2c(=O)cc(-c3ccccc3)c3c(C)nn(C)c32)cc1 | 7.5%[46.1 µM] | 3.4 | x | -2.6% | x
COc1ccc(OCc2cc(/C=N\NC(=O)c3ccccc3)ccc2OC)cc1 | u | u | u | 8.8% | u
Cn1c(SCC(=O)N/N=C/c2ccc([N+](=O)[O-])s2)nnc1-c1ccccc1 | u | -90.9* | u | u | 11.2µM*
CC(C)C(=O)NC(c1cccc([N+](=O)[O-])c1)c1c(O)ccc2ccccc12 (stereo not drawn) | 9.8% | 3.3 | -23.2%[46.1 µM] | 39.1% | 9.6%
COCCCNCCOc1ccc(C(C)(C)c2ccccc2)cc1 | u | -24.8 | 16.4µM* | -17.5% | 10µM*
COc1cc(C(N)=O)cc(Cl)c1OCc1ccccc1 | 0.2% | 25.3 | u | 17.2% | -5.9%
O=C(N/N=C/c1ccc[nH]1)c1cc2ccccc2cc1O | -28.5%[46.1 µM] | -99.2* | 22.9%[46.1 µM] | 8.7% | u
Cc1ccc(C)c(OCC(O)CN2C(C)CCCC2C)c1 (stereo not drawn) | u | 4.8 | u | -9.5% | 12.6µM*
Nc1cc(-c2nn[nH]n2)ccc1F | u | -90.8* | -22.1% | -19.4% | 6.8%
FC(F)(F)c1cc(CCN2CCNC[C@@H]2Cc2ccccc2)cc(C(F)(F)F)c1 | x | -64.2* | x | -20.9% | 33.1%
N#Cc1c(NC(=O)c2ccc(Cn3cc(Br)cn3)o2)sc2c1CCCCCC2 | -10.9% | -98.9* | u | u | u
Cc1ccc(C2c3[nH]c4ccccc4c3CCN2C(=O)CCc2ccccc2)cc1 (stereo not drawn) | 3.16µM* | -86.0* | x | -5.0% | x
CN(C(=O)CSc1nnc(-c2cccnc2)o1)C1CCCCC1 | x | -3.5 | x | 8.4% | 0.7%
CCOc1ccccc1N1CCN(C(=O)c2cc(-c3cccnc3)nc3c(Cl)cccc23)CC1 | u | x | u | u | -3.6%
COc1ccc(/C=N/NC(=O)c2nc(-c3ccccc3)cc(-c3ccccc3)n2)cc1OC | u | 12.8 | u | -19.3% | u

Screening results as filed in PubChem BioAssay.
